Values joined by “and” are separate entries in the source; they are usually repeats but may differ in a detail not shown here. Equal entries are not always repeated. Hit rate of the full screen: of about 5,500 compounds, about 2,000 (36%) were called active. Another 18% or so got no clear call; they are omitted. Cut-off read from the data, not from the text of the source: active = normalized growth mostly below about 0.91 (no sharp cut-off); inconclusive = no clear call, values can overlap the other calls; inactive = mostly above about 0.92. Some of the results follow.
Assay: chemical genetic growth profiling, strain panel (AID 1159580);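 note: tested at 20 µM; growth read once vehicle control cultures reached saturation at 30 °C; 1 = growth at the plate median or of vehicle wells; lower values mean less growth of the strain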
Settings: growth OD

Measured: normalized growth

Cc1cc(N)c2ccccc2[n+]1CCCCCCCCCC[n+]1c(C)cc(N)c2ccccc21
active: S. cerevisiae deletion strains, locus YJL187C, strain SWE1, active compounds read low 0.066 | S. cerevisiae deletion strains, locus YJR043C, strain POL32, active compounds read low 0.0703 | S. cerevisiae deletion strains, locus YJR075W, strain HOC1, active compounds read low 0.0707 and 0.0679 | S. cerevisiae deletion strains, locus YKL009W, strain mrt4, active compounds read low 0.107 | S. cerevisiae deletion strains, locus YKL068W, active compounds read low 0.0834 | S. cerevisiae deletion strains, locus YKL085W, strain MDH1 (second series), active compounds read low 0.0842 | S. cerevisiae deletion strains, locus YKL085W, strain MDH1, active compounds read low 0.0842 | S. cerevisiae deletion strains, locus YKL160W, strain elf1, active compounds read low 0.0728 | S. cerevisiae deletion strains, locus YKL190W, strain CNB1, active compounds read low 0.0496 | S. cerevisiae deletion strains, locus YKR001C, strain vps1, active compounds read low 0.0684 | S. cerevisiae deletion strains, locus YKR026C, strain gcn3, active compounds read low 0.0705 | S. cerevisiae deletion strains, locus YKR091W, strain srl3, active compounds read low 0.0679 | S. cerevisiae deletion strains, locus YLL001W, strain dnm1, active compounds read low 0.0644 | S. cerevisiae deletion strains, locus YLL026W, active compounds read low 0.0616 | S. cerevisiae deletion strains, locus YLL041C, strain sdh2, active compounds read low 0.0642 | S. cerevisiae deletion strains, locus YLR027C, strain aat2, active compounds read low 0.0617 | S. cerevisiae deletion strains, locus YLR039C, strain RIC1, active compounds read low 0.0806 | S. cerevisiae deletion strains, locus YLR058C, strain SHM2, active compounds read low 0.0484 | S. cerevisiae deletion strains, locus YLR102C, strain apc9, active compounds read low 0.0687 | S. cerevisiae deletion strains, locus YLR221C, strain rsa3, active compounds read low 0.0648 | S. cerevisiae deletion strains, locus YLR258W, strain gsy2, active compounds read low 0.0653 | S. cerevisiae deletion strains, locus YLR262C, strain YPT6 (second series), active compounds read low 0.0835 | S. cerevisiae deletion strains, locus YLR262C, strain YPT6, active compounds read low 0.107 | S. cerevisiae deletion strains, locus YLR268W, strain sec22, active compounds read low 0.0712 | S. cerevisiae deletion strains, locus YLR320W, strain mms22, active compounds read low 0.0855 | S. cerevisiae deletion strains, locus YLR330W, strain CHS5, active compounds read low 0.0547 | S. cerevisiae deletion strains, locus YLR342W, strain FKS1 (second series), active compounds read low 0.0723 | S. cerevisiae deletion strains, locus YLR342W, strain FKS1, active compounds read low 0.0695 | S. cerevisiae deletion strains, locus YLR357W, strain rsc2, active compounds read low 0.126 | S. cerevisiae deletion strains, locus YLR370C, strain arc18, active compounds read low 0.0633 | S. cerevisiae deletion strains, locus YLR371W, strain rom2, active compounds read low 0.0663 | S. cerevisiae deletion strains, locus YLR384C, strain iki3, active compounds read low 0.0616 | S. cerevisiae deletion strains, locus YLR418C, strain cdc73, active compounds read low 0.101 | S. cerevisiae deletion strains, locus YML016C, strain PPZ1, active compounds read low 0.0475 | S. cerevisiae deletion strains, locus YML032C, strain rad52, active compounds read low 0.0723 | S. cerevisiae deletion strains, locus YML120C, strain ndi1, active compounds read low 0.0605 | S. cerevisiae deletion strains, locus YML124C, strain tub3, active compounds read low 0.0637 | S. cerevisiae deletion strains, locus YMR058W, strain fet3, active compounds read low 0.0627 | S. cerevisiae deletion strains, locus YMR078C, strain ctf18, active compounds read low 0.0768 | S. cerevisiae deletion strains, locus YMR125W, strain sto1, active compounds read low 0.0824 | S. cerevisiae deletion strains, locus YMR129W, active compounds read low 0.069 | S. cerevisiae deletion strains, locus YMR205C, strain PFK2, active compounds read low 0.0906 | S. cerevisiae deletion strains, locus YMR223W, strain ubp8, active compounds read low 0.0681 | S. cerevisiae deletion strains, locus YMR231W, strain pep5, active compounds read low 0.0782 | S. cerevisiae deletion strains, locus YMR263W, strain SAP30, active compounds read low 0.0586 | S. cerevisiae deletion strains, locus YMR307W, strain GAS1, active compounds read low 0.119 and 0.0541 | S. cerevisiae deletion strains, locus YNL067W, strain RPL9B, active compounds read low 0.0529 | S. cerevisiae deletion strains, locus YNL071W, strain lat1, active compounds read low 0.0636 | S. cerevisiae deletion strains, locus YNL128W, strain TEP1, active compounds read low 0.0667 and 0.0791 | S. cerevisiae deletion strains, locus YNL153C, strain GIM3, active compounds read low 0.0526 and 0.0904 | S. cerevisiae deletion strains, locus YNL175C, strain NOP13, active compounds read low 0.0762 | S. cerevisiae deletion strains, locus YNL197C, strain WHI3, active compounds read low 0.0722 | S. cerevisiae deletion strains, locus YNL209W, strain ssb2, active compounds read low 0.0673 | S. cerevisiae deletion strains, locus YNL224C, strain SQS1, active compounds read low 0.0723 | S. cerevisiae deletion strains, locus YNL233W, strain BNI4, active compounds read low 0.0625 | S. cerevisiae deletion strains, locus YNL248C, strain rpa49, active compounds read low 0.0815 | S. cerevisiae deletion strains, locus YNL250W, strain rad50, active compounds read low 0.136 | S. cerevisiae deletion strains, locus YNL271C, strain bni1, active compounds read low 0.0837 | S. cerevisiae deletion strains, locus YNL298W, strain CLA4, active compounds read low 0.0752 | S. cerevisiae deletion strains, locus YNL307C, strain MCK1, active compounds read low 0.0714 | S. cerevisiae deletion strains, locus YNL322C, strain KRE1 (second series), active compounds read low 0.0698 | S. cerevisiae deletion strains, locus YNL322C, strain KRE1, active compounds read low 0.0558 | S. cerevisiae deletion strains, locus YNR049C, strain mso1, active compounds read low 0.0605 | S. cerevisiae deletion strains, locus YNR052C, strain pop2, active compounds read low 0.0672 | S. cerevisiae deletion strains, locus YOL006C, strain TOP1, active compounds read low 0.11 | S. cerevisiae deletion strains, locus YOL147C, strain pex11, active compounds read low 0.0611 | S. cerevisiae deletion strains, locus YOR001W, strain rrp6, active compounds read low 0.0775 | S. cerevisiae deletion strains, locus YOR061W, strain CKA2, active compounds read low 0.0489 | S. cerevisiae deletion strains, locus YOR069W, strain VPS5, active compounds read low 0.0494 | S. cerevisiae deletion strains, locus YOR070C, strain gyp1, active compounds read low 0.0633 | S. cerevisiae deletion strains, locus YOR080W, strain dia2, active compounds read low 0.0687 | S. cerevisiae deletion strains, locus YOR083W, strain WHI5 (second series), active compounds read low 0.081 | S. cerevisiae deletion strains, locus YOR083W, strain WHI5, active compounds read low 0.0703 | S. cerevisiae deletion strains, locus YOR106W, strain vam3, active compounds read low 0.065 | S. cerevisiae deletion strains, locus YOR136W, strain idh2, active compounds read low 0.0784 | S. cerevisiae deletion strains, locus YOR144C, strain elg1, active compounds read low 0.0641 | S. cerevisiae deletion strains, locus YOR184W, strain ser1, active compounds read low 0.0725 | S. cerevisiae deletion strains, locus YOR265W, strain rbl2, active compounds read low 0.0616 | S. cerevisiae deletion strains, locus YOR270C, strain vph1, active compounds read low 0.0961 | S. cerevisiae deletion strains, locus YOR290C, strain snf2, active compounds read low 0.0714 | S. cerevisiae deletion strains, locus YOR316C, strain cot1, active compounds read low 0.066 | S. cerevisiae deletion strains, locus YPL051W, strain arl3, active compounds read low 0.0687 | S. cerevisiae deletion strains, locus YPL055C, strain LGE1, active compounds read low 0.0706 and 0.0896 | S. cerevisiae deletion strains, locus YPL078C, strain atp4, active compounds read low 0.0678 | S. cerevisiae deletion strains, locus YPL106C, strain sse1, active compounds read low 0.111 | S. cerevisiae deletion strains, locus YPL240C, strain hsp82, active compounds read low 0.0603 | S. cerevisiae deletion strains, locus YPL241C, strain CIN2, active compounds read low 0.0524 and 0.0485 | S. cerevisiae deletion strains, locus YPR119W, strain clb2, active compounds read low 0.0709 | S. cerevisiae deletion strains, locus YPR141C, strain kar3, active compounds read low 0.0821 | S. cerevisiae deletion strains, locus YPR163C, strain tif3, active compounds read low 0.0791 | S. cerevisiae deletion strains, locus YPR167C, strain met16, active compounds read low 0.0671 | S. cerevisiae deletion strains, strain wtn01, active compounds read low 0.0664 | S. cerevisiae strains, strain wild type, active compounds read low 0.0519
